Measured values from paper PMC9838217, “Structure of SALL4 zinc finger domain reveals link between AT-rich DNA binding and Okihiro syndrome”.
Positions count from the first letter of the chain named.

Tests used:
Experiment in all cases: HT-SELEX; high values mean tight binding
Conditions in all cases: protein: recombinant; vector His6-GST; dsDNA, one strand shown
[1] = molecular target: T1, SALL4 ZFC4 WT (HT-SELEX) (Mus musculus, UniProt Q8BX22 870-940)
T1 sequence: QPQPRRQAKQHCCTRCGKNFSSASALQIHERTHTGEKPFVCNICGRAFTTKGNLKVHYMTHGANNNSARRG
Procedure, shortened: (§1)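 In triplicate selections of up to 6 cycles, purified recombinant mouse SALL4 zinc finger cluster 4 (residues 870–940, 1 µg) was incubated 10 min at room temperature with library DNA (1.5 µg, then 200 ng) in 100 µl of 10 mM Tris–HCl pH 7.5, 50 mM NaCl, poly(dI-dC) and DTT, and complexes were captured on Ni2+ beads, washed and PCR-amplified. Sequencing was done on MiSeq with scanning for 6-mers. The binding signal is each canonical k-mer's read fraction, reported as fold change against the initial random library.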

[2] = molecular target: T2, SALL4 ZFC4 R900W (HT-SELEX) (Mus musculus, UniProt Q8BX22 870-940, R900W)
T2 sequence: T1 sequence with R31W
Procedure, shortened: as §1

[3] = molecular target: T3, SALL4 ZFC4 G921D (HT-SELEX) (Mus musculus, UniProt Q8BX22 870-940, G921D)
T3 sequence: T1 sequence with G52D
Procedure, shortened: as §1

Row | Sequence | binding signal [1] [fold-change vs cycle 0] | binding signal [2] [fold-change vs cycle 0] | binding signal [3] [fold-change vs cycle 0]
1 | CGAATA | 1.1 ± 0.0554 | 1.13 ± 0.0519 | 1.14 ± 0.0398
2 | GTTGGA | 0.713 ± 0.0283 | 0.83 ± 0.0624 | 0.883 ± 0.0383
3 | ACCCCT | 0.522 ± 0.0409 | 0.619 ± 0.0154 | 0.676 ± 0.0257
4 | AAGTAG | 1.32 ± 0.0481 | 1.52 ± 0.0706 | 1.39 ± 0.0907
5 | ACGTGG | 0.369 ± 0.00823 | 0.462 ± 0.0221 | 0.54 ± 0.0513
6 | ACTAAT | 2.16 ± 0.0523 | 2.13 ± 0.102 | 1.86 ± 0.174
7 | AGTGGG | 0.455 ± 0.0261 | 0.528 ± 0.0236 | 0.608 ± 0.0502
8 | ATGGTA | 1.45 ± 0.0382 | 1.48 ± 0.0495 | 1.4 ± 0.052
9 | AATAGA | 2.12 ± 0.0946 | 2.06 ± 0.0912 | 1.79 ± 0.161
10 | GCTGAC | 0.325 ± 0.00641 | 0.408 ± 0.0215 | 0.526 ± 0.0825
11 | GATGGA | 0.878 ± 0.0295 | 0.978 ± 0.0402 | 0.97 ± 0.0258
12 | AATTAA | 3.49 ± 0.279 | 2.6 ± 0.189 | 2.2 ± 0.282
13 | ACATTC | 1.29 ± 0.0367 | 1.44 ± 0.0794 | 1.37 ± 0.0959
14 | ATGTAA | 2.3 ± 0.158 | 2.09 ± 0.134 | 1.83 ± 0.187
15 | GAATCA | 1.35 ± 0.0589 | 1.45 ± 0.0456 | 1.38 ± 0.0555
16 | AACACA | 1.18 ± 0.0535 | 1.29 ± 0.058 | 1.27 ± 0.0417
17 | ATCGGA | 0.708 ± 0.0433 | 0.804 ± 0.0524 | 0.928 ± 0.0274
18 | ACAAAT | 1.82 ± 0.0876 | 1.76 ± 0.0787 | 1.61 ± 0.106
19 | AAAGCG | 0.393 ± 0.0227 | 0.489 ± 0.0338 | 0.601 ± 0.0731
20 | ATGTGC | 0.53 ± 0.0281 | 0.588 ± 0.00704 | 0.719 ± 0.0265

Row | Sequence | binding signal [1] [fold-change vs cycle 0] | binding signal [2] [fold-change vs cycle 0] | binding signal [3] [fold-change vs cycle 0]
21 | CAAGAG | 0.839 ± 0.0412 | 1.03 ± 0.0313 | 1.015 ± 0.00973
22 | GTCTGA | 0.754 ± 0.0534 | 0.884 ± 0.0322 | 0.945 ± 0.0454
23 | CGAAAA | 0.827 ± 0.0572 | 0.851 ± 0.0107 | 0.912 ± 0.0336
24 | AATCGT | 1.18 ± 0.0336 | 1.21 ± 0.0227 | 1.23 ± 0.0244
25 | AAATTT | 2.66 ± 0.248 | 2.17 ± 0.141 | 1.93 ± 0.166
26 | AGGAAG | 0.939 ± 0.0254 | 1.172 ± 0.0114 | 1.11 ± 0.034
27 | CCGAAC | 0.325 ± 0.00544 | 0.387 ± 0.0114 | 0.512 ± 0.0786
28 | CAAACC | 0.669 ± 0.0487 | 0.765 ± 0.014 | 0.864 ± 0.0462
29 | AGAACC | 0.8 ± 0.0457 | 0.93 ± 0.0272 | 0.981 ± 0.014
30 | ACGGAT | 0.764 ± 0.0238 | 0.855 ± 0.00544 | 0.887 ± 0.0254
31 | GAGAAA | 1.28 ± 0.0744 | 1.39 ± 0.0816 | 1.29 ± 0.0905
32 | AGGTGG | 0.487 ± 0.0135 | 0.556 ± 0.0106 | 0.647 ± 0.0454
33 | AATCCA | 1.41 ± 0.0345 | 1.44 ± 0.0422 | 1.37 ± 0.0637
34 | CAAGAC | 0.74 ± 0.0108 | 0.856 ± 0.0182 | 0.905 ± 0.036
35 | TAACCA | 1.42 ± 0.042 | 1.47 ± 0.047 | 1.37 ± 0.0838
36 | AAGCTT | 1.18 ± 0.0611 | 1.27 ± 0.0133 | 1.24 ± 0.0566
37 | GCTCTA | 0.572 ± 0.0244 | 0.686 ± 0.0351 | 0.788 ± 0.0186
38 | TGCGAA | 0.447 ± 0.0325 | 0.488 ± 0.0122 | 0.618 ± 0.0628
39 | AACGGT | 0.689 ± 0.0523 | 0.7682 ± 0.0076 | 0.832 ± 0.0229
40 | CTTAGA | 1.28 ± 0.0284 | 1.45 ± 0.0641 | 1.36 ± 0.0933

Row | Sequence | binding signal [1] [fold-change vs cycle 0] | binding signal [2] [fold-change vs cycle 0] | binding signal [3] [fold-change vs cycle 0]
41 | CCGTAA | 0.687 ± 0.0267 | 0.78 ± 0.0395 | 0.825 ± 0.0254
42 | AGGAGC | 0.374 ± 0.0206 | 0.46 ± 0.0185 | 0.595 ± 0.0548
43 | GAAGGC | 0.304 ± 0.0244 | 0.39 ± 0.0131 | 0.522 ± 0.0691
44 | GTCATA | 1.45 ± 0.0661 | 1.36 ± 0.05 | 1.34 ± 0.0974
45 | ATCACG | 0.751 ± 0.0409 | 0.856 ± 0.012 | 0.923 ± 0.0125
46 | AACACG | 0.6337 ± 0.00219 | 0.737 ± 0.0205 | 0.823 ± 0.0377
47 | GAAACA | 1.23 ± 0.0252 | 1.33 ± 0.0252 | 1.29 ± 0.046
48 | CATGCA | 0.683 ± 0.0413 | 0.757 ± 0.0296 | 0.805 ± 0.0272
49 | AAAACA | 1.61 ± 0.0773 | 1.67 ± 0.055 | 1.55 ± 0.0435
50 | AATTTC | 2.1 ± 0.178 | 1.76 ± 0.0861 | 1.64 ± 0.101
51 | CAACTG | 0.724 ± 0.0172 | 0.829 ± 0.0401 | 0.9 ± 0.0128
52 | GCTAAC | 0.704 ± 0.0424 | 0.792 ± 0.0586 | 0.89 ± 0.0355
53 | CTGTCC | 0.398 ± 0.039 | 0.493 ± 0.0175 | 0.587 ± 0.0324
54 | CTTGTC | 0.741 ± 0.0177 | 0.888 ± 0.0216 | 0.915 ± 0.0332
55 | ACGTTA | 1.26 ± 0.034 | 1.37 ± 0.0435 | 1.29 ± 0.0362
56 | AACTCC | 0.917 ± 0.0119 | 1.02 ± 0.0156 | 1.06 ± 0.0177
57 | AGAAAA | 1.83 ± 0.0887 | 1.85 ± 0.0773 | 1.63 ± 0.11
58 | ATTACG | 1.22 ± 0.102 | 1.27 ± 0.0629 | 1.23 ± 0.0609
59 | ATCTCA | 1.42 ± 0.0416 | 1.5 ± 0.0539 | 1.43 ± 0.0584
60 | CAGCAC | 0.3 ± 0.0076 | 0.335 ± 0.0156 | 0.476 ± 0.0603
